Reference: PubChem BioAssay AID1508600 (Functional Genomics Laboratory (NCATS/FGL), 2020)
In all, about 53,000 sequences went through this assay and about 3,700 (7%) were called active. Shown is part of a subset that was picked to be rich in actives. Values without a mark were called inactive.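 How the source made its calls: active means gene knockdowns whose robust z-score for IL-1 alpha signal is at least 2 or at most -2, so actives lie on both sides; inactive means the rest.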

Experiment: Components of the Cytosolic LPS Sensing Pathway: Gene Identification via Genome-wide siRNA Screen;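 further: robust z of the log signal after scaling to non-targeting control siRNA wells of the plate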
Conditions: RAW264.7 macrophages, IL-1a HTRF, actives lie on both sides, screened at 100 nM (by protocol), cells primed 5 h with Pam3CSK4 first
In short: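 Read-out: IL-1a HTRF on supernatant, divided by plate negative-control median ×100, log-transformed and converted to robust z-score. Cells were RAW264.7 given 100 nM siRNA, Pam3CSK4-primed 5 hours, then LipidA-transfected 24 hour.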
In the case of GCAUGUGCUAUAAUGAUCATT against Gm5444, the z-score is reported as 0.256.
GGCACAGCUUGCUGAAGCUTT against Atp11b gave a z-score of -1.76.
With CCUCAAACUCGGUUUGAUUTT against Acp6 the z-score was -0.773.
With GGGAAACUCUGCAUGAGUATT against Tenm1 the z-score was -0.137.
GGGUCAUCCACUUUGUCAGTT against Fam177a gave a z-score of -0.584.
GGAAGAUGAACAUCAAACATT against Dglucy showed a z-score of 0.855.
Sequence GGUUCUGAUAUACGUGUUUTT against Rraga has a z-score of 0.057.
Work on GGUGAAGCGAAUUCUCUACTT against Upb1 yielded a z-score of -0.362.
In the case of GGCCUUCAAGUGCAUGAUGTT against Yaf2, the z-score is reported as -1.65.
With GCCAGACUGAGCUACAAAATT against Gm9732 the z-score was -1.3.
For “GGCCAGAAAAUUAAGGAGCTT against Faap100”, the z-score was 1.15.
For GGGAAGGAAUAUGAUGGGCTT against Sik3, the z-score was -0.704.
In the case of GCUACUAUGUGCCCUGAUATT against Ms4a7, the z-score is reported as -0.458.
For UCUUUGUGAUUUCGAAGCCTT against Slc17a9, the z-score was 2.31 (active).
For CGUUGCAGUCUAAGCUUGUTT against Rabac1, the z-score was 4.44 (active).
In the case of GGAACUGGAAGAGAAUGAGTT against Sdc4, the z-score is reported as 0.862.
For GGCCCUCUCCAAGUCUAUATT against Pex7, the z-score was 0.7.
With GGACAGUUCUUACUUUACATT against Drd2 the z-score was 1.18.
In the case of GGAGAAAUUCAAAAGGAAUTT against Ms4a6d, the z-score is reported as -0.764.
With GGUCAUUGAUCUCAGCAACTT against Optc the z-score was -0.427.
In the case of CGGCAUGUCCUUCAUCGCUTT against Proser2, the z-score is reported as -2.89 (active).
With GGCAGCUCUGACUUUAUAATT against Klhdc3 the z-score was -1.63.
In the case of GGUUUAUACUCAUAACCUGTT against Kifbp, the z-score is reported as 2.03 (active).
Work on “CGGUCCCAAACGGUCAAGUTT against Tafa2” yielded a z-score of 1.69.
CGUGGUUUGUCAAUGAAGGTT against Eprs showed a z-score of 0.358.
Sequence GGGAUUUAAAAGGAAAUGUTT against Gbp7 has a z-score of -1.05.
For GCACAAUUGGAAUUGUACATT against Ubqln2, the z-score was -2.18 (active).
In the case of GGACUCAAACGACACAUGCTT against Eci2, the z-score is reported as 2.42 (active).
For GGACAAUGCCCUGUAUCAGTT against Clic3, the z-score was -0.822.
